In ChEMBL document CHEMBL3433997, “St. Jude Leishmania screening dataset” (2016) one finds inhibition data, which are given here for 40 compounds.

Structures are written as SMILES.

In the first test the target is Solute carrier family 2, facilitated glucose transporter member 1 (Homo sapiens) (UniProt P11166). Kind of test: ST_JUDE_LEISH: Cytotoxicity at 2uM final concentration against transgenic Leishmania Mexicana promastigotes LmGLUT1 that are glucose transport deficient and complemented with the human glucose transporter GLUT1. Activity is measured by DNA content using SYBR green in vitro. It is filed as functional.
Solute carrier family 2, facilitated glucose transporter member 1 (Homo sapiens), sequence (P11166 whole entry): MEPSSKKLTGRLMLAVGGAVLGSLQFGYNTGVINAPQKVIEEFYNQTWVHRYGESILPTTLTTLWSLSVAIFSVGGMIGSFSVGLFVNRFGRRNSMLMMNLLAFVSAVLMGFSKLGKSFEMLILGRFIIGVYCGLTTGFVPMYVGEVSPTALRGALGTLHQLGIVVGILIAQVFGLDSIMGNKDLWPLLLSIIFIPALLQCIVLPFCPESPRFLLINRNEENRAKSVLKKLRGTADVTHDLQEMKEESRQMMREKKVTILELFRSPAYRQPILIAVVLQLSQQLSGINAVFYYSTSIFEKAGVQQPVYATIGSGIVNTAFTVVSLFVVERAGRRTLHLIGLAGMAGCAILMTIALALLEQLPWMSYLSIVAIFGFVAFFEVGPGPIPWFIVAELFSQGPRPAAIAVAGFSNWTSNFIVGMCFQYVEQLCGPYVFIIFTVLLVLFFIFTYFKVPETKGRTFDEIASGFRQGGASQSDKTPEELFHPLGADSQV
As usually defined, the inhibition is the change of the read-out against control, counted positive when it falls. For `Fc1ccccc1COc1ccc(Nc2ncnc3ccc(I)cc23)cc1Cl`, the inhibition worked out at 18.2%.
Regarding `COc1ccc(-c2ccc(NC(=O)c3cccc(Cl)c3)cc2)cc1CNC(C)C`, the inhibition was determined as 4.75%.
Same read-out and setting: as for `CCC(C)NS(=O)(=O)c1ccc2nc(Nc3ccc(C)cc3)n(C3CCCCC3)c2c1` (stereo not given), the figure is 5.26%; as for `CCOC(=O)NC1=NC(C)(C)N(OCCCOc2cc(Cl)c(Cl)cc2Cl)C(NC(=O)OCC)=N1`, 2.08%; as for `O=C(NCCN1CCCC1)c1cc(-c2ccc(Cl)c(O)c2)c(-c2ccncc2)o1`, 2.96%.
As to `CCCCCC(=O)N1CCOC(CCN2CCC(c3ccccc3)CC2)(c2ccc(Cl)c(Cl)c2)C1` (stereo not given), the inhibition amounted to 2.57%.
Consider `O=C(Nc1cccc(-c2nn3ccccc3c2-c2ccnc(Nc3ccccc3)n2)c1)c1cc(F)ccc1F`, for which the inhibition was 4.48%.
For the compound `N#Cc1ccc2c(c1)CN(CCCCNC(=O)c1ccc(-c3ccccc3)cc1)CC2`, the inhibition was 3.14%.
Regarding `CN1CCC(N2CCN(Cc3cccc(-c4ccc(-c5nc6cc(F)ccc6[nH]5)cc4)c3)CC2)CC1`, the inhibition worked out at 2.43%.
For the compound `CC1(C)CCC(C)(C)c2c1ccc(C1CCN(CCCCNC(=O)c3ccc(-c4ccc(C#N)cc4)cc3)CC1)c2OCC(N)=O`, the inhibition amounted to 3.73%.
As to `FC(F)(F)c1ccc2[nH]c(-c3ccc(-c4cccc(CNCCc5cccnc5)c4)s3)nc2c1`, the inhibition is 3.04%.
On to `O=C(NC1CCN(c2ccnc3ccccc23)C1)c1ccc(OC(F)(F)F)cc1` (stereo not given), for which the inhibition turned out to be 1.75%.
Take `CCCCCN1CCCN(Cc2cccc(NC(=O)c3ccc4ccccc4c3)c2)CC1`: the inhibition was found to be 4.56%.
On the same count and under the same terms, as for `O=C(/C=C/c1ccc(F)cc1)NC1CCC(CCN2CCc3ccccc3CC2)CC1` (stereo not given), the figure is 7.03%; as for `Cn1cc(C2CCN(CCCCNC(=O)c3ccc(-c4ccc(C(F)(F)F)cc4)c(CO)c3)CC2)c2ccccc21`, 4.11%.
Turning to `Cc1cc(N)c2cc(NC(=O)c3cc(C(F)(F)F)cc(C(F)(F)F)c3)ccc2n1`, the inhibition worked out at 0.38%.
Consider `COc1cc2nc(-c3ccc(Br)cc3)cc(N)c2cc1OC`, for which the inhibition turned out to be 64.2%.
As to `O=C(Nc1ccccc1)Nc1ccc(-n2ccc(C(F)(F)F)n2)cc1`, the inhibition was found to be 2.55%.
Still for that read-out and setting: as for `COc1ccc2nccc(N3CCN(CCNCc4ccc5c(n4)NC(=O)CS5)CC3)c2c1`, the figure is 1.43%; as for `CCOc1ccc2c(=NN=Cc3cccc(F)c3)cc(C)[nH]c2c1`, 6%.
With `Cc1ccc(NC(=O)C2CCC2)cc1-c1ccc(C(=O)NCC2CC2)cc1`, the inhibition came out at 1.36%.
For `COC(=O)c1cc(NC(=O)Nc2ccc(Cn3ncc(N4CCCNCC4)c(Cl)c3=O)cc2)cc(C(=O)OC)c1`, the inhibition was determined as 0.7%.
As for `C=CCNC(=O)CCCNC(=N)N`, the inhibition stood at 1.5%.
As for `CCOC(=O)C1=C(C)N=c2sc(=Cc3cc(Cl)ccc3O)c(=O)n2C1c1cc(OC)c(OC)cc1Br` (stereo not given), the inhibition turned out to be 7%.
Turning to `CCOc1ccc(CCC(=O)O)cc1OCC`, the inhibition stood at 2.83%.
Same read-out and setting: as for `COc1ccc2nccc([C@@H](O)CN3CCC(NCc4nc5c(cc4F)SCC(=O)N5)C(F)C3)c2c1` (stereo not given in full), the figure is 5.83%.
As to `CN1CCN(c2cc(-c3cccnc3)nc(-c3ccncc3)n2)CC1`, the inhibition amounted to 5.56%.
The same measure, in the same setting: as for `CCCCN(CCCC)/C(=N/c1cccc(Cl)c1Cl)Nc1ccc(C#N)cc1O`, the figure is 3.21%; as for `CCN(CCN(C)C)Cc1ccc(-c2ccc(NS(=O)(=O)c3cccc4cccnc34)cc2)cc1`, 14%.
Consider `N#Cc1ccccc1Sc1ccccc1C(=O)Nc1ccc2ccccc2n1`, for which the inhibition was 7.84%.
As for `CCOc1cc(NC(=O)Nc2ccnc3ccccc23)cc(OC)c1`, the inhibition stood at 12.6%.
`CCN(CC)CCN(Cc1ccc(-c2ccc(C(F)(F)F)cc2)cc1)C(=O)Cn1c(SCc2ccc(F)cc2)cc(=O)c2ccccc21`: the inhibition is 1.74%.
For the compound `O=C(NCCCCCN1CCC(c2c[nH]c3ccccc23)CC1)Nc1ccc(I)c(Cl)c1`, the inhibition stood at 7.04%.
Same read-out and setting: as for `O=C(NC1CCN(CC2(c3ccccc3F)CCCC2)CC1)c1cc[nH]n1`, the figure is 4.33%.
In the case of `CC(C)(C)CC(C)(C)c1ccc(O)c(C(=O)Nc2cccc([N+](=O)[O-])c2)c1`, the inhibition was 1.48%.
In the case of `CCCN(CCC)CCCN(CCCN(CCC)CCC)c1cc(C)nc(Nc2ccc(Cl)cc2)n1`, the inhibition came out at 3.33%.
For `Cc1ccccc1C1CCN(C2CCC(NC(=O)/C=C/c3c(F)ccc(F)c3F)CC2)CC1` (stereo not given), the inhibition was 2.52%.
On to `CN(Cc1ccc(-c2ccc(C(F)(F)F)cc2)cc1)C(=O)Cn1c(CCc2cccc(F)c2F)nc(=O)c2ccc(N3CCN(CCN4CCCCC4)CC3)nc21`, for which the inhibition was 7.76%.
Take `COc1ccc(OCc2ccccn2)c(C2CCN(CCCCNC(=O)c3ccc(NC(=O)c4ccc(Cl)cc4)cc3)CC2)c1`: the inhibition turned out to be 1.01%.
Still for that read-out and setting: as for `CN(CCO)Cc1cccc(-c2ccc(NC(=O)c3cccc(C#N)c3)cc2)c1`, the figure is 1.6%.

Another test deals with Hexose transporter 1 (Plasmodium falciparum) (UniProt O97467). As to the kind of experiment: ST_JUDE_LEISH: Cytotoxicity at 2uM final concentration against transgenic Leishmania Mexicana promastigotes LmPfHT that are glucose transport deficient and complemented with the Plasmodium falciparum hexose transporter. Activity is measured by DNA content using SYBR green in vitro. It counts as functional.
In the case of `Fc1ccccc1COc1ccc(Nc2ncnc3ccc(I)cc23)cc1Cl`, the inhibition is 9.09%.
Same read-out and setting: as for `COc1ccc(-c2ccc(NC(=O)c3cccc(Cl)c3)cc2)cc1CNC(C)C`, the figure is 5.52%; as for `CCC(C)NS(=O)(=O)c1ccc2nc(Nc3ccc(C)cc3)n(C3CCCCC3)c2c1` (stereo not given), 4.02%; as for `CCOC(=O)NC1=NC(C)(C)N(OCCCOc2cc(Cl)c(Cl)cc2Cl)C(NC(=O)OCC)=N1`, 0.27%.
The same measure, in the same setting: as for `O=C(NCCN1CCCC1)c1cc(-c2ccc(Cl)c(O)c2)c(-c2ccncc2)o1`, the figure is 4.79%; as for `CCCCCC(=O)N1CCOC(CCN2CCC(c3ccccc3)CC2)(c2ccc(Cl)c(Cl)c2)C1` (stereo not given), 3.27%.
For the compound `O=C(Nc1cccc(-c2nn3ccccc3c2-c2ccnc(Nc3ccccc3)n2)c1)c1cc(F)ccc1F`, the inhibition is 2.05%.
As for `N#Cc1ccc2c(c1)CN(CCCCNC(=O)c1ccc(-c3ccccc3)cc1)CC2`, the inhibition is 3.16%.
With `CN1CCC(N2CCN(Cc3cccc(-c4ccc(-c5nc6cc(F)ccc6[nH]5)cc4)c3)CC2)CC1`, the inhibition came to 3.05%.
Take `CC1(C)CCC(C)(C)c2c1ccc(C1CCN(CCCCNC(=O)c3ccc(-c4ccc(C#N)cc4)cc3)CC1)c2OCC(N)=O`: the inhibition amounted to 4.26%.
Regarding `FC(F)(F)c1ccc2[nH]c(-c3ccc(-c4cccc(CNCCc5cccnc5)c4)s3)nc2c1`, the inhibition was 2.04%.
As to `O=C(NC1CCN(c2ccnc3ccccc23)C1)c1ccc(OC(F)(F)F)cc1` (stereo not given), the inhibition came to 1.97%.
Turning to `CCCCCN1CCCN(Cc2cccc(NC(=O)c3ccc4ccccc4c3)c2)CC1`, the inhibition worked out at 4.49%.
For `O=C(/C=C/c1ccc(F)cc1)NC1CCC(CCN2CCc3ccccc3CC2)CC1` (stereo not given), the inhibition was 5.64%.
Turning to `Cn1cc(C2CCN(CCCCNC(=O)c3ccc(-c4ccc(C(F)(F)F)cc4)c(CO)c3)CC2)c2ccccc21`, the inhibition was determined as 3.1%.
As to `Cc1cc(N)c2cc(NC(=O)c3cc(C(F)(F)F)cc(C(F)(F)F)c3)ccc2n1`, the inhibition worked out at 1.04%.
On to `COc1cc2nc(-c3ccc(Br)cc3)cc(N)c2cc1OC`, for which the inhibition is 23.6%.
As to `O=C(Nc1ccccc1)Nc1ccc(-n2ccc(C(F)(F)F)n2)cc1`, the inhibition was 2.63%.
Take `COc1ccc2nccc(N3CCN(CCNCc4ccc5c(n4)NC(=O)CS5)CC3)c2c1`: the inhibition was found to be 0.73%.
With `CCOc1ccc2c(=NN=Cc3cccc(F)c3)cc(C)[nH]c2c1`, the inhibition was 1.08%.
Consider `Cc1ccc(NC(=O)C2CCC2)cc1-c1ccc(C(=O)NCC2CC2)cc1`, for which the inhibition stood at 0.51%.
For `COC(=O)c1cc(NC(=O)Nc2ccc(Cn3ncc(N4CCCNCC4)c(Cl)c3=O)cc2)cc(C(=O)OC)c1`, the inhibition was found to be 1.45%.
Take `C=CCNC(=O)CCCNC(=N)N`: the inhibition came to 1.22%.
Turning to `CCOC(=O)C1=C(C)N=c2sc(=Cc3cc(Cl)ccc3O)c(=O)n2C1c1cc(OC)c(OC)cc1Br` (stereo not given), the inhibition turned out to be 6.74%.
Take `CCOc1ccc(CCC(=O)O)cc1OCC`: the inhibition was 3.36%.
On to `COc1ccc2nccc([C@@H](O)CN3CCC(NCc4nc5c(cc4F)SCC(=O)N5)C(F)C3)c2c1` (stereo not given in full), for which the inhibition came out at 3.21%.
On to `CN1CCN(c2cc(-c3cccnc3)nc(-c3ccncc3)n2)CC1`, for which the inhibition is 5.65%.
In the case of `CCCCN(CCCC)/C(=N/c1cccc(Cl)c1Cl)Nc1ccc(C#N)cc1O`, the inhibition was determined as 2.13%.
Consider `CCN(CCN(C)C)Cc1ccc(-c2ccc(NS(=O)(=O)c3cccc4cccnc34)cc2)cc1`, for which the inhibition came to 11.3%.
For `N#Cc1ccccc1Sc1ccccc1C(=O)Nc1ccc2ccccc2n1`, the inhibition came out at 11.5%.
In the case of `CCOc1cc(NC(=O)Nc2ccnc3ccccc23)cc(OC)c1`, the inhibition turned out to be 10.5%.
Still for that read-out and setting: the value for `CCN(CC)CCN(Cc1ccc(-c2ccc(C(F)(F)F)cc2)cc1)C(=O)Cn1c(SCc2ccc(F)cc2)cc(=O)c2ccccc21` was -0.14%; that for `O=C(NCCCCCN1CCC(c2c[nH]c3ccccc23)CC1)Nc1ccc(I)c(Cl)c1` was 4.76%; that for `O=C(NC1CCN(CC2(c3ccccc3F)CCCC2)CC1)c1cc[nH]n1` was 1.54%.
Take `CC(C)(C)CC(C)(C)c1ccc(O)c(C(=O)Nc2cccc([N+](=O)[O-])c2)c1`: the inhibition worked out at 2.51%.
For `CCCN(CCC)CCCN(CCCN(CCC)CCC)c1cc(C)nc(Nc2ccc(Cl)cc2)n1`, the inhibition turned out to be 1.71%.
In the case of `Cc1ccccc1C1CCN(C2CCC(NC(=O)/C=C/c3c(F)ccc(F)c3F)CC2)CC1` (stereo not given), the inhibition was 2.75%.
With `CN(Cc1ccc(-c2ccc(C(F)(F)F)cc2)cc1)C(=O)Cn1c(CCc2cccc(F)c2F)nc(=O)c2ccc(N3CCN(CCN4CCCCC4)CC3)nc21`, the inhibition stood at 7.16%.
For the compound `COc1ccc(OCc2ccccn2)c(C2CCN(CCCCNC(=O)c3ccc(NC(=O)c4ccc(Cl)cc4)cc3)CC2)c1`, the inhibition was -4.32%.
Still for that read-out and setting: the value for `CN(CCO)Cc1cccc(-c2ccc(NC(=O)c3cccc(C#N)c3)cc2)c1` was 0.52%.
